# Screens: PubChem BioAssay, Paczesny and Yang Labs, IUPUI and University of Michigan
# ST2 IL33 inh: inhibitors of human ST2 (IL1RL1) binding to IL-33; Q01638; AlphaLISA ST2-Fc/biotin-IL-33 interaction, 1 h; inhibition, % for hits at 17 µM; 78,000 compounds, 2.3% hits; AID 1259354; in the data active means inhibition above about 30%
# Target sequence (Q01638 whole entry, looked up): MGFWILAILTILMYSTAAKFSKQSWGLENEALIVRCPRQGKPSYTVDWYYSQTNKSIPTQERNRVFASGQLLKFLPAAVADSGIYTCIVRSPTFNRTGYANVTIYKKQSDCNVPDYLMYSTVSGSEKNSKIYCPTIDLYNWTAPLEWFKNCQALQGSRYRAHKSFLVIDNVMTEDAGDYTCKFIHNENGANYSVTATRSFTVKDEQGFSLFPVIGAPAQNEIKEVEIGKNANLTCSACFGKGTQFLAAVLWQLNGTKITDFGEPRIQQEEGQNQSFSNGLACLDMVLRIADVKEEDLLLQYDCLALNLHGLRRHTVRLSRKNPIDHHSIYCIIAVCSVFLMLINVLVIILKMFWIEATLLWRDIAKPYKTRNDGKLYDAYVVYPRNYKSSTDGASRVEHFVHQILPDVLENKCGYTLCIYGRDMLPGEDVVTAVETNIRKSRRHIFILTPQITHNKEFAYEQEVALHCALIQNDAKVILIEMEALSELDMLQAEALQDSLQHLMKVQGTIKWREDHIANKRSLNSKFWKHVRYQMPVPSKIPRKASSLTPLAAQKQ
# * marks the source's active call; other numbers are inactive results; i = inactive. The entries come from a sample that favours hits as a whole.
SMILES,ST2 IL33 inh
COc1ccc(CN2CCCN(CC(=O)Nc3cccc(SC)c3)S2(=O)=O)cc1,i
CCOc1cc(C(Nc2ccccn2)c2ccc3cccnc3c2O)ccc1O (stereo not drawn),i
COc1ccc2c(=O)c(-c3ccccc3C)c(C(F)(F)F)oc2c1,75%*
Cc1occc1C(=O)N(CC1CCN(C2CCCC2)CC1)CC1CCCO1 (stereo not drawn),i
COc1ccc(S(=O)(=O)N(CC(=O)Nc2cccc(F)c2)Cc2ccccc2)cc1,i
CCOC(=O)C(C)(C)Sc1nc2c(c(=O)n1-c1ccc(OCC)cc1)SCC2,43%*
CCN(CC)c1ccc(C2C(C#N)=C(N)Oc3n[nH]c(C)c32)cc1 (stereo not drawn),i
Cc1cc(C)n(-c2nn[nH]n2)n1,i
CCOC(=O)C(C)(C)N(Cc1cccc(Cl)c1)S(=O)(=O)c1ccc(Br)cc1,i
CCOC(=O)C1(Cc2cccc(OC)c2)CCCN(C2CSCCSC2)C1 (stereo not drawn),i
c1cncc(CNc2ncnc3ccccc23)c1,i
CCOc1ccc(S(=O)(=O)N2CCN(c3cc(-c4cccc(OC)c4)ncn3)CC2)cc1,i
CC1=NN(c2ccc(Cl)c(Cl)c2)C(=O)/C1=C/c1cccs1,54%*
COc1ccc(C=Nc2ccc3[nH]c(=O)[nH]c3c2)cc1OC,i
Cc1ccc(-n2c(SCC(=O)Nc3cccc(C(F)(F)F)c3)nc3c(c2=O)SCC3)cc1,i
CC(C)(C#N)NC(=O)C1Cc2ccccc2CN1S(=O)(=O)c1ccc(F)cc1 (stereo not drawn),i
CNC(=O)c1cc2c(s1)CCN(Cc1cc3n(n1)CCNC3)C2,i
OCCNc1cc(-c2nccc(C3CCCC3)n2)c2cc[nH]c2n1,i
Cc1ccc(S(=O)(=O)N2CCC(n3c(C)nc4cccnc43)CC2)cc1C,i
CCOc1ccc(-c2n[nH]c(C)c2Oc2ccccc2)c(O)c1,i
O=C(c1cccc([N+](=O)[O-])c1)n1cccn1,i
COc1ccc(N2COc3ccc(Cl)cc3C2)cc1,37%*
Cc1cccc(NC(=O)c2ccc([N+](=O)[O-])cc2Cl)c1,31%*
Cc1ccc(C(=O)c2ccc(Cl)cc2)cc1[N+](=O)[O-],42%*
CC(=O)NC1=NC(=O)/C(=C/c2ccc(-c3cccc(Cl)c3)o2)S1,i
SMILES,ST2 IL33 inh
COc1ccc(CN2C(=O)N(c3cccc(C(F)(F)F)c3)C(=O)[C@@H]3[C@H]2CCN3C(=O)C(C)(C)C)cc1,i
COc1ccccc1NC(=O)C1=C(C)Nc2nnnn2C1c1ccc(F)cc1 (stereo not drawn),i
N#Cc1c(N)n(-c2cccc(F)c2)c2nc3ccccc3nc12,i
O=[N+]([O-])c1cc2c(cc1CN1CCCCCC1)OCO2,i
CCCCN(C)CCCNC(=O)c1ccc2c(c1)NC(=O)CS2,i
COc1ccccc1/C=C/C1=NC(=C\c2ccccc2[N+](=O)[O-])/C(=O)O1,i
O=C(Nc1cccc(-n2cccn2)c1)C1CCCN1C(=O)CCc1ccco1 (stereo not drawn),i
Nc1ccc(Nc2ccccc2)c(Cl)c1,44%*
CC(=O)Nc1ccc(S(=O)(=O)N(CC2C(C)C=C(C)CC2C)C2CCCCC2)cc1 (stereo not drawn),32%*
O=C1C(=Cc2ccc(-c3ccc(Cl)c([N+](=O)[O-])c3)o2)C(=O)c2ccccc21,i
CCn1c2ccccc2c2cc(NC(=O)CSc3cc(=O)n(C)c4ccccc34)ccc21,i
CCOC(=O)c1c(N)n(-c2ccc(OCC)cc2)c2nc3ccccc3nc12,i
Cn1nccc1C(=O)N1CCCC(C(=O)c2ccc(-c3ccccc3)cc2)C1 (stereo not drawn),i
N#Cc1ccc(NC(=O)c2cc(C3CC3)on2)cc1,i
Cc1ccc(Nc2cc(C)nc(Nc3ccc(NC(=O)C4CCCCC4)cc3)n2)cc1,30%*
Cc1ccc(-n2c(C)nc3c(cnn3-c3ccc(F)cc3)c2=O)cc1,i
O=C(O)CNc1cc(-c2ccccc2C(F)(F)F)c2cc[nH]c2n1,i
COc1ccc2c(c1)C1=NN(C(C)=O)C(c3ccc(F)cc3)C1CC2 (stereo not drawn),i
CCN1CN=C2SC(CO)(CO)C(=O)N2C1,i
CCc1ccc(Cn2c(CNS(=O)(=O)c3ccc(C(C)(C)C)cc3)nc3cccnc32)cc1,i
COc1cc([N+](=O)[O-])cc(C=Nc2ccc(-c3nc4c(C)cccc4o3)cc2)c1O,i
Cc1cccn2c(=O)c(C=Nc3ccccc3)c(NCc3ccccc3)nc12,39%*
COc1ccc(OCc2nc(C#N)c(N3CCC(C(N)=O)CC3)o2)cc1,i
COc1ccc(CNc2oc(COc3ccc(Cl)cc3)nc2C#N)cc1,i
O=C1CCCC2=C1C(c1ccc(OC(F)F)cc1)C1=C(CCCC1=O)N2,i
SMILES,ST2 IL33 inh
COc1ccc(CN2CCN(c3ccccc3OC)CC2)cc1OC,30%*
COc1cccc(CNc2ccc3c(c2)ncn3C)c1O,i
CC1CC[C@]2(C(=O)O)CC[C@]3(C(=O)O)C(=CCC4[C@@]5(C)CC[C@H](O[C@@H]6O[C@H](CO)[C@@H](O)[C@H](O)[C@H]6O)C(C)(C)C5CC[C@]43C)C2C1C (stereo partly drawn),i
O=[N+]([O-])c1cccc(-c2nc(N3CCOCC3)c3ccccc3n2)c1,i
O=C1C2C(C(=O)N1Cc1ccc(F)cc1)C1C=CC2[C@H]2C(=O)N(Cc3ccc(F)cc3)C(=O)[C@@H]12 (stereo partly drawn),i
Cc1ccc(NC(=O)c2ccc([N+](=O)[O-])cc2)cc1F,i
Cc1nn(C)c(Cl)c1-c1c(-c2ccccc2)ncn1C1CC=CC1,i
CC(=O)Nc1ccc(CN2CCN(c3ccc(Cl)cc3)CC2)cc1,i
Brc1ccc(CSc2nnc3c(n2)[nH]c2ccccc23)cc1,i
Cc1nc(SCC(=O)c2ccc(Cl)cc2)c2c(=O)n(C)c(=O)n(C)c2n1,i
O=C(O)c1[nH]c2ccc(Cl)cc2c1CC(=O)N1CCOCC1,i
CCN1CCN(C(=O)c2cc(=O)c3ccccc3o2)C(C)C1=O (stereo not drawn),i
CN1C[C@@H](NC(=O)NC2CCCCC2)C[C@H]1c1nc(-c2ccc3c(c2)OCO3)no1,i
Cc1ccccc1NC1CC(C)Nc2c(C)cccc21 (stereo not drawn),39%*
O=C(CN1C(=O)/C(=C\c2ccc(Cl)cc2)Sc2ccccc21)NCCN1CCCC1,33%*
CCOC(=O)c1nn(Cc2ccc(OC)cc2)c2c1CN(C(=O)C1CCCO1)CC2 (stereo not drawn),i
CCCOc1ccc(-c2nc3s/c(=C\c4cc(OC)ccc4OC)c(=O)n3n2)cc1,i
CN1CCc2[nH]c3ccc(Br)cc3c2C1,i
Cc1nc(S(=O)(=O)c2ccccc2)c(N(C)C)o1,i
CCCCNC(=O)c1c(NC(=O)c2ccccc2)sc(C)c1C,i
CC(=O)Nc1ccc(NC(=O)NC2(c3ccccc3)CC2)cc1,i
CC1(C)CC(=O)C2=C(C1)OC1=C(C(=O)CC(C)(C)C1)C2c1cccc(F)c1,i
Cc1ccc(-n2ncc3c([N+](=O)[O-])cc([N+](=O)[O-])cc32)cc1,62%*
NC(=O)c1ccccc1NC(=O)c1cccc(I)c1,i
COc1cc2c(cc1OC)C(C(=O)Nc1ccc(C)c(F)c1)C(c1ccccc1F)N(C)C2=O (stereo not drawn),i
SMILES,ST2 IL33 inh
O=C(CSc1nc2ccccc2[nH]1)NCCc1ccccc1,i
CC(C)Cn1cc(C(=O)NC2CCCCC2)c2c3ccccc3n(C)c2c1=O,36%*
Nc1c(S(=O)(=O)O)cc(Nc2ccc(Nc3nc(Cl)nc(Nc4ccc(S(=O)(=O)O)cc4)n3)c(S(=O)(=O)O)c2)c2c1C(=O)c1ccccc1C2=O,81%*
COc1cc(CN2CCN(c3ccc([N+](=O)[O-])cc3)CC2)ccc1O,i
CCOc1ccc(Nc2nc(C)c([N+](=O)[O-])c(Nc3ccccc3)n2)cc1,i
Cc1[nH]c2ccccc2c1C=C1C(=O)OC2(CCCCC2)OC1=O,48%*
Cc1ccc(N2NC(=O)/C(=C/c3ccc(Cl)c([N+](=O)[O-])c3)C2=O)cc1C,i
